From PubChem BioAssay
Inconclusive results are not listed. The source made the active and inactive calls.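 Rule for the calls, unless noted: active = GFP signal, as percent of the solvent control, above the screen mean plus 3 SD, about 149; inconclusive = no reading because the compound's own fluorescence upset strain identification; inactive = the rest.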

Legend:
[1] = rapamycin-like changes in RPL19A-GFP expression – cell-based, S. cerevisiae, multiplex flow cytometry, primary screen (AID 1862; in the data active = percent of DMSO control GFP below about 86%;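 note: lower values mimic rapamycin by blocking the RPL19A rise seen in DMSO cells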); settings: S. cerevisiae RPL19A-GFP strain, flow cytometry fluorescence, 3 h; at 10 µM; stronger effect = lower value
[2] = TOR pathway GLN3 branch reporter MEP2-GFP changes – S. cerevisiae, multiplex flow cytometry, primary screen (AID 1867;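 active = GFP response, as percent of the DMSO control, above the screen-wide mean plus 3 SD, about 139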;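 note: median GFP channel fluorescence of barcode-gated MEP2-GFP cells measured by flow cytometry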); settings: S. cerevisiae MEP2-GFP strain, 3 h, at 10 µM, stronger effect = higher value, 100% means same as DMSO wells
[3] = TOR pathway RTG branch CIT2 reporter changes – S. cerevisiae, GFP fusion, multiplex flow cytometry, primary screen (AID 1870;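 active = percent response above a set limit, the screen-wide mean plus 3 SD, cut at about 130% in these data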;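 note: barcoded CIT2-GFP strain pooled with four other GFP strains with rapamycin as positive control; median GFP fluorescence per well over plate mean of DMSO wells so 100% = DMSO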); settings: S. cerevisiae CIT2-GFP expression, 3 h, at 10 µM, stronger effect = higher value
[4] = TOR pathway LAP4-GFP level changes – S. cerevisiae, multiplex flow cytometry, primary screen (AID 1873); settings: S. cerevisiae LAP4-GFP expression, 3 h, at 10 µM, stronger effect = higher value
[5] = yeast AGP1-GFP level changes, GLN3 branch – cell-based, multiplex flow cytometry, S. cerevisiae, primary screen (AID 1887;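 active = GFP signal above the screen-wide mean plus 3 SD, that is over about 124.5% of the solvent control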;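 note: AGP1-GFP fusion strain of S. cerevisiae within a five-strain barcoded multiplex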); settings: 3 h, at 10 µM, stronger effect = higher value
[6] = reduced mouse 2C T cell binding to pMHC/ICAM-1 vesicles – MLPCN validation set, flow cytometry, LFA-1/ICAM-1 modulator project, pilot screen (AID 2523;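 active = response below a set limit, under 55% cells CD8-positive and vesicle-bound, and CD8 cells' 90th-percentile brightness under 279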;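 for vesicle binding response: mean PE anti-B7-1 fluorescence of CD8+ cells relative to row control; 100% = QL9-loaded vesicles with DMSO vehicle in the same plate row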); settings: 2C mouse CD8+ T cells, at 7 µM, stronger effect = lower value; double positive events: measured here: CD8+/vesicle+ event percentage
[7] = biological target: Integrin beta-1 (Homo sapiens) + Integrin alpha-4 (Homo sapiens) (UniProt P13612+P05556); experiment: alpha4beta1 integrin LIBS antibody binding reduction – U937 cells, HUTS-21 mAb, flow cytometry, validation set, VLA-4 allosteric modulator project, pilot screen (AID 2674;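 active = inhibition above 50%, about 3 SD of the validation set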;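 note: antibody binding induced by the VLA-4 ligand LDV present at three times its Kd; 0% = LDV ligand with antibody and no compound and 100% = antibody without LDV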); settings: HUTS-21 LIBS mAb binding, at 6.7 µM, stronger effect = higher value, binding induced by LDV ligand
[8] = calorie-restriction mimetic ROS inhibitors, yeast – validation compound set, pilot screen (AID 2706;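 active = superoxide response below 65% of plate, a cut near 3 SD across the whole screen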;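 note: yeast exposed to compound for one week at 30 degrees C before staining; 100% = mean of all compound wells on the same plate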); settings: S. cerevisiae aging, superoxide DHE fluorescence; at 10 µM; stronger effect = lower value
[9] = biological target: Beta-adrenergic receptor kinase 1 (Homo sapiens) (UniProt P25098); experiment: GRK2 binders displacing RNA aptamer, biochemical, validation, human GRK2, bead flow cytometry (AID 488806;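 active = aptamer binding inhibition above 30%, about 3 SD of noise from non-fluorescent compounds; inactive = inhibition at or below 30%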); settings: bead-bound GRK2, FAM-aptamer displacement, at 10 µM, stronger effect = higher value
[10] = biological target: Beta-2 adrenergic receptor (Homo sapiens) (UniProt P07550); experiment: agonist-induced loss of surface beta2AR – cell-based, FAP fluorogen, flow cytometry, validation set, pilot screen (AID 504459;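 active = percent response above 42, roughly 3 SD of non-fluorescent test compounds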;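 note: agonist-driven loss of surface beta2AR via internalization measured by FAP dye flow cytometry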); settings: Am2.2-beta2AR cells, at 10 µM, stronger effect = higher value
[11] = biological target: AP-2 complex subunit beta (Homo sapiens) (UniProt P63010); experiment: beta-arrestin/AP2 interaction blockers – biochemical, validation set, GST-AP2 beads, flow cytometry, pilot screen (AID 504541;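 active = inhibition above 54%, about 3 SD of non-fluorescent compounds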;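 note: AP2 carries R879A mutation and is captured from E. coli lysate; bead-bound FITC arrestin peptide fluorescence measuring arrestin peptide binding to AP2; 0% = DMSO wells and 100% = excess unlabeled arrestin peptide control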); settings: FITC arrestin peptide, at 10 µM, stronger effect = higher value, AP2 beta2 appendage fragment, R879A mutant
[12] = cytosolic pH regulators acting via V-ATPase – S. cerevisiae, pHLuorin, HTS validation (AID 504600; in the data active = response above about 15%;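 note: plate controls were DMSO for no effect and reference compound for full effect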); settings: V-ATPase proton transport, at 10 µM, stronger effect = higher value
[13] = test system: anti-desmoglein-3 scFv antibody binding to human DSG3; experiment: blockers of pathogenic pemphigus antibody–desmoglein-3 binding – biochemical, validation compound set, bead-based, flow cytometry, pilot screen (AID 588368;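 active = binding below the plate cutoff, the plate median minus 3 SD, with a reading above zero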;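 note: signal is the median channel fluorescence of bead-bound GFP antibody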); settings: Protein G beads, DSG3-Fc, scFv-GFP binding, at 10 µM, stronger effect = lower value
[14] = Nile Red efflux blockade in pump-expressing yeast – validation compound set, multiplex, phenotypic, pilot screen (AID 588506;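 active = efflux inhibition above 0.42, the validation set average plus 4 SD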;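 note: Nile Red retained in cells so higher fluorescence means more efflux inhibition; 0 = negative control wells and 1 = enniatin B 25 µM full block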); settings: S. cerevisiae pump-expressing triplex, Nile Red efflux flow cytometry; at 10 µM; stronger effect = higher value; the pumps come from Candida albicans
[15] = biological target: ATP-binding cassette sub-family B member 6 (Homo sapiens) (UniProt Q9NP58); experiment: blockers of ABCB6-driven porphyrin uptake – K562-ABCB6 cells, flow cytometry, validation set, pilot screen (AID 588550;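 active = inhibition above the screen-wide mean plus 3 SD, about 51%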;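 note: 0% = DMSO wells and 100% = benzethonium chloride 70 µM positive control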); settings: K562-ABCB6 porphyrin accumulation, 1 h, at 10 µM, stronger effect = higher value
[16] = AML differentiation inducers, ER-HoxA9 marrow cells – cell-based, GFP/MAC1 double positive, flow cytometry, validation set, primary screen (AID 588685;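 active = differentiation response of at least 50%, scaled between solvent and reference control, from cells with both markers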;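 note: compound exposure lasts four days before antibody staining and flow analysis; 0% = DMSO wells and 100% = 5 µM fulvestrant positive control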); settings: stronger effect = higher value, normalized: vehicle 0, fulvestrant 100

ATP-binding cassette sub-family B member 6 (Homo sapiens), sequence (Q9NP58 whole entry, looked up): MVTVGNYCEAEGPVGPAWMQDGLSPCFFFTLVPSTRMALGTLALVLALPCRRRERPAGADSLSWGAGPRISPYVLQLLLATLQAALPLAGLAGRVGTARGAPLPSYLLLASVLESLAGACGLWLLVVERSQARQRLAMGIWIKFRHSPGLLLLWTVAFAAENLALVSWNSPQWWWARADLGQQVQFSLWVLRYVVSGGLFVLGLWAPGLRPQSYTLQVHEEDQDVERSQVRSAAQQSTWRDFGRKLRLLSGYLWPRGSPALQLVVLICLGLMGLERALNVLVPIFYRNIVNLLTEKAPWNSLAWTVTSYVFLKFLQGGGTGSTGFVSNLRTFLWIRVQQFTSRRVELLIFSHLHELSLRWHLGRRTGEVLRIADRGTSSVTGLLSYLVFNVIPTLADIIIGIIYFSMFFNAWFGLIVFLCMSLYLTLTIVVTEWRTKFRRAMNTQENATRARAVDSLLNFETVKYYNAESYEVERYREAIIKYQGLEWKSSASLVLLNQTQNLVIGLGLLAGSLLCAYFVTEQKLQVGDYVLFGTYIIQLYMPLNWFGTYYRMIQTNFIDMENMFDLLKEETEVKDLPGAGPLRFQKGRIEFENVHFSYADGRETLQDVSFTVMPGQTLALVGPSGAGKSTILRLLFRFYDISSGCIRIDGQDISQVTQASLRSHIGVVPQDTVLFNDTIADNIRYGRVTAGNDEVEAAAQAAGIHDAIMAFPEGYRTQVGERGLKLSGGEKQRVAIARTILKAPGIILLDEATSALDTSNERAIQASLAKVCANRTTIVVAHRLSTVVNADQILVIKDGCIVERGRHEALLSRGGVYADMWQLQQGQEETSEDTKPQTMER
Integrin beta-1 (Homo sapiens) + Integrin alpha-4 (Homo sapiens), sequence (P05556 whole entry, looked up): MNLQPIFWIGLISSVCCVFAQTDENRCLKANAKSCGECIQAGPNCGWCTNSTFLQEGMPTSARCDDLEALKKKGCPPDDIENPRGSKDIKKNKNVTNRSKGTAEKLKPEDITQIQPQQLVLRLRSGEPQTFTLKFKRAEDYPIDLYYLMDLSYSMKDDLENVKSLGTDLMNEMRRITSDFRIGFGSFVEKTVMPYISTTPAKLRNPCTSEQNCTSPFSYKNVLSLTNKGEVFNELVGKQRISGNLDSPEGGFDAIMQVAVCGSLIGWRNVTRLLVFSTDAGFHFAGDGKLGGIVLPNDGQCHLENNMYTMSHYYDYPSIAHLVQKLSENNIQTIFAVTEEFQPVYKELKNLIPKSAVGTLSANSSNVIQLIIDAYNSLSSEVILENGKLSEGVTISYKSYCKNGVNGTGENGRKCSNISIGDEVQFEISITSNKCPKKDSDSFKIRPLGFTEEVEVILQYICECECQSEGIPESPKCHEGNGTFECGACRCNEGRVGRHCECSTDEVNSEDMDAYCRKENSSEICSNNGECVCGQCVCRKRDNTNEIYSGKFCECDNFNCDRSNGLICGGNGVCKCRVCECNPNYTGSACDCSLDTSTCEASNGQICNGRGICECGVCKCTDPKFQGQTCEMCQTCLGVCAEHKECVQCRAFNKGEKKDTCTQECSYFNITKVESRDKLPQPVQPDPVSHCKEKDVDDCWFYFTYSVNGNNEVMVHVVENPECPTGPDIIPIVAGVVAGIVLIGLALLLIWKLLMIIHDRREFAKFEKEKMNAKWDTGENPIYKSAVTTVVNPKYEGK
Integrin beta-1 (Homo sapiens) + Integrin alpha-4 (Homo sapiens), sequence (P13612 whole entry, looked up): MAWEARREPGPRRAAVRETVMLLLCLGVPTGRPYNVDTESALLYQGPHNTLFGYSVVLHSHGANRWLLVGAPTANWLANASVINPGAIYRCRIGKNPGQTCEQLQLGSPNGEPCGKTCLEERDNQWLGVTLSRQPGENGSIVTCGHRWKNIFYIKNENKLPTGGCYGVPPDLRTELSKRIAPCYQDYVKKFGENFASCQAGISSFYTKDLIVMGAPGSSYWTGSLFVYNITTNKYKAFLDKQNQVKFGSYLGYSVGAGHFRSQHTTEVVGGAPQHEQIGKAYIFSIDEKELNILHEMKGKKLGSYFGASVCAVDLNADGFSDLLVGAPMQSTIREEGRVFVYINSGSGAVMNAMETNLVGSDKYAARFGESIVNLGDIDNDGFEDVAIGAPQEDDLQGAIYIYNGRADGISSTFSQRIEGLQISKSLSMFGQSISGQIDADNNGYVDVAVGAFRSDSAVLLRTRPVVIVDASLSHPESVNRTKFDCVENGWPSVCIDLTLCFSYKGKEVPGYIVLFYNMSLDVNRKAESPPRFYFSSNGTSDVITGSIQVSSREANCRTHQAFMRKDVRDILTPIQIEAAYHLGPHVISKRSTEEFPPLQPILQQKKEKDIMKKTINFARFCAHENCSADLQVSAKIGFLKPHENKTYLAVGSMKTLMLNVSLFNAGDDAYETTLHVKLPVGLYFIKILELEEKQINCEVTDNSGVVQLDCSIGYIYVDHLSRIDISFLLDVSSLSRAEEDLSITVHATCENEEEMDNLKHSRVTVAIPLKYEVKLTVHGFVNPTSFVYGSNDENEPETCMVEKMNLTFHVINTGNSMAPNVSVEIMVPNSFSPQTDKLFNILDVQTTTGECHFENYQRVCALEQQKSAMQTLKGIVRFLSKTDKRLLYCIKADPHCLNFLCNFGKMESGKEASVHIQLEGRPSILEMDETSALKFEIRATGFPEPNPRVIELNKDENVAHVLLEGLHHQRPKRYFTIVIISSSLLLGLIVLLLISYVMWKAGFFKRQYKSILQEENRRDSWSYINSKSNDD
AP-2 complex subunit beta (Homo sapiens), sequence (P63010 whole entry, looked up, the tested form may be a part, one chain of several): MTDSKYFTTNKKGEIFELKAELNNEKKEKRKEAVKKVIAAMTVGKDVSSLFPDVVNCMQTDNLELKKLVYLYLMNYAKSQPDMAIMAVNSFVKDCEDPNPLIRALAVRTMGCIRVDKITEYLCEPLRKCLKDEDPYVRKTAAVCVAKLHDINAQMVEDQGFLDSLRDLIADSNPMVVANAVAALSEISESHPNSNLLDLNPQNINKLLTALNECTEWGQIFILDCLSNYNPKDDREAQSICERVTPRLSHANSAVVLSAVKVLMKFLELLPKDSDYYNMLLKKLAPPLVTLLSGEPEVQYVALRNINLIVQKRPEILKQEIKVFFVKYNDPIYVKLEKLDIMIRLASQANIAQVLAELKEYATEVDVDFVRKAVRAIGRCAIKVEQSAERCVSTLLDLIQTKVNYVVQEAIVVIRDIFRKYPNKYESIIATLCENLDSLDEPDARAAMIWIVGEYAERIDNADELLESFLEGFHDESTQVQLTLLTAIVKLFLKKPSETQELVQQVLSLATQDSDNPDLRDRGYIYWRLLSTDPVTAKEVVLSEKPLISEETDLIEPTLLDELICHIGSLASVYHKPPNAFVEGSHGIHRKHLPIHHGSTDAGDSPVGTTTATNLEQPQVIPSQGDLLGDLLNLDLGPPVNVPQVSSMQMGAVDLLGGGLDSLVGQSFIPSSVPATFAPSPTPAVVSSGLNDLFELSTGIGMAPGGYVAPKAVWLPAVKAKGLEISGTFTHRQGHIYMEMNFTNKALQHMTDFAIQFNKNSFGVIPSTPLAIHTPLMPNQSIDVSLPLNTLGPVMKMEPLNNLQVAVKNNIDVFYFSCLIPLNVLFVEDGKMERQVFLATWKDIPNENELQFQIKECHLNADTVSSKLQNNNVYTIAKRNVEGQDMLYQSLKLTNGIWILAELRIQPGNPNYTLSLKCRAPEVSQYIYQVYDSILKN
Beta-2 adrenergic receptor (Homo sapiens), sequence (P07550 whole entry, looked up): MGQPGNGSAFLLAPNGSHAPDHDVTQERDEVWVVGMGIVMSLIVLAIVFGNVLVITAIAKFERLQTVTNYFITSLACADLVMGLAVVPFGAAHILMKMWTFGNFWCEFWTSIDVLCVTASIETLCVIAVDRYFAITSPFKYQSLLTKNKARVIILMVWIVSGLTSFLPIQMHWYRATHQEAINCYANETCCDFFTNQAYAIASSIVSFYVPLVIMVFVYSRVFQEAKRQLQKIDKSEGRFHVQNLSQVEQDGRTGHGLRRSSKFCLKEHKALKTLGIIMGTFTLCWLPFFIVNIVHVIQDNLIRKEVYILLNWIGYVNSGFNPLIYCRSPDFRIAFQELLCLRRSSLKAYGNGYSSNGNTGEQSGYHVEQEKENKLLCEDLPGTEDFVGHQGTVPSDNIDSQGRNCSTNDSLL
Beta-adrenergic receptor kinase 1 (Homo sapiens), sequence (P25098 whole entry, looked up): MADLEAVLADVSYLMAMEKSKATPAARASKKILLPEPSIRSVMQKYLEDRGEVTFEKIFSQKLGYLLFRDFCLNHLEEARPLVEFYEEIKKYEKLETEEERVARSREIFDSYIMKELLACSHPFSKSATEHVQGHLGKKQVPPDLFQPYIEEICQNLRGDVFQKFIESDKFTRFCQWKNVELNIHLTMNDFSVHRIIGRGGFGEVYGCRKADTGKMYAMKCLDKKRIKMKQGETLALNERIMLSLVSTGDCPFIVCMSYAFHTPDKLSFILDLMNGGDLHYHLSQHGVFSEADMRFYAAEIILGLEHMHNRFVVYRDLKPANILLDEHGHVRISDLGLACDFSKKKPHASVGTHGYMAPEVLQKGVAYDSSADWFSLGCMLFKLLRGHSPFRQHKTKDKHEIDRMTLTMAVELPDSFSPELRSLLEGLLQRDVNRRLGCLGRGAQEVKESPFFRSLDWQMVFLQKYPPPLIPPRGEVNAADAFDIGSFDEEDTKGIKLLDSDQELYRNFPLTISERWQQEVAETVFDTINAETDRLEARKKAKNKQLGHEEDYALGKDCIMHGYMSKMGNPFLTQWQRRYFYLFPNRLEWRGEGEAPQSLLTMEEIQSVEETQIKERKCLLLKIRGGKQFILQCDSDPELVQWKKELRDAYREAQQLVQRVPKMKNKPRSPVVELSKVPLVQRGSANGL

## NCCCC(N)(C(=O)O)C(F)F (stereo not given)
[1]
  percent of DMSO control GFP: 93.5% (inactive)
[2]
  GFP response vs DMSO: 99.7% (inactive)
[3]
  percent response of DMSO control: 98.6% (inactive)
[4]
  GFP response vs DMSO: 107% (inactive)
[5]
  GFP response, % of DMSO: 112% (inactive)
[6]
  double positive events: 62.2%
  vesicle binding response: 174% (inactive)
[7]
  inhibition: 5.61% (inactive)
[8]
  superoxide response (% of plate): 105% (inactive)
[9]
  aptamer binding inhibition: 3% (inactive)
[10]
  response: 5.08% (inactive)
[11]
  inhibition: 13.1% (inactive)
[12]
  response: -10.9% (inactive)
[13]
  binding (% of control): 97.7% (inactive)
[14]
  efflux inhibition (fraction of control): -0.135 (inactive)
[15]
  inhibition: -5% (inactive)
[16]
  differentiation response: -4.57% (inactive)

## CN(C)CCCN1c2ccccc2Sc2ccc(C(F)(F)F)cc21
[1]
  percent of DMSO control GFP: 99% (inactive)
[2]
  GFP response vs DMSO: 106% (inactive)
[3]
  percent response of DMSO control: 99% (inactive)
[4]
  GFP response vs DMSO: 115% (inactive)
[5]
  GFP response, % of DMSO: 113% (inactive)
[6]
  double positive events: 60.5%
  vesicle binding response: 196% (inactive)
[7]
  inhibition: 53.4% (active)
[8]
  superoxide response (% of plate): 88.6% (inactive)
[9]
  aptamer binding inhibition: -7% (inactive)
[10]
  response: 26.6% (inactive)
[11]
  inhibition: 29.2% (inactive)
[12]
  response: -0.19% (inactive)
[13]
  binding (% of control): 101% (inactive)
[14]
  efflux inhibition (fraction of control): 0.25 (inactive)
[15]
  inhibition: 6% (inactive)
[16]
  differentiation response: -18.8% (inactive)

## COc1cc(C2Nc3ccccc3NC3=C2C(=O)CC(c2ccc(OC)c(OC)c2)C3)ccc1O (stereo not given)
[1]
  percent of DMSO control GFP: 107% (inactive)
[2]
  GFP response vs DMSO: 95.2% (inactive)
[3]
  percent response of DMSO control: 117% (inactive)
[4]
  GFP response vs DMSO: 64.1% (inactive)
[5]
  GFP response, % of DMSO: 92.2% (inactive)
[6]
  double positive events: 53.7%
  vesicle binding response: 104% (inactive)
[7]
  inhibition: -3.16% (inactive)
[8]
  superoxide response (% of plate): 107% (inactive)
[9]
  aptamer binding inhibition: 3% (inactive)
[10]
  response: 0.79% (inactive)
[11]
  inhibition: -8.83% (inactive)
[12]
  response: 1.04% (inactive)
[13]
  binding (% of control): 98.4% (inactive)
[14]
  efflux inhibition (fraction of control): -0.35 (inactive)
[15]
  inhibition: 11% (inactive)
[16]
  differentiation response: -18.4% (inactive)

## CCN(CC)CCNC(=O)c1cc(Cl)c(N)cc1OC
[1]
  percent of DMSO control GFP: 105% (inactive)
[2]
  GFP response vs DMSO: 107% (inactive)
[3]
  percent response of DMSO control: 89.6% (inactive)
[4]
  GFP response vs DMSO: 92% (inactive)
[5]
  GFP response, % of DMSO: 99.7% (inactive)
[6]
  double positive events: 63.2%
  vesicle binding response: 204% (inactive)
[7]
  inhibition: -28.5% (inactive)
[8]
  superoxide response (% of plate): 104% (inactive)
[9]
  aptamer binding inhibition: 5% (inactive)
[10]
  response: 2.1% (inactive)
[11]
  inhibition: 23.4% (inactive)
[12]
  response: -4.6% (inactive)
[13]
  binding (% of control): 100% (inactive)
[14]
  efflux inhibition (fraction of control): -0.1 (inactive)
[15]
  inhibition: -10% (inactive)
[16]
  differentiation response: 7.09% (inactive)

## Cc1ccc(CSCC(=O)N2CCCC2)cc1
[1]
  percent of DMSO control GFP: 102% (inactive)
[2]
  GFP response vs DMSO: 98.7% (inactive)
[3]
  percent response of DMSO control: 101% (inactive)
[4]
  GFP response vs DMSO: 106% (inactive)
[5]
  GFP response, % of DMSO: 106% (inactive)
[6]
  double positive events: 63.7%
  vesicle binding response: 132% (inactive)
[7]
  inhibition: 20.4% (inactive)
[8]
  superoxide response (% of plate): 95% (inactive)
[9]
  aptamer binding inhibition: -2% (inactive)
[10]
  response: 7.33% (inactive)
[11]
  inhibition: -2.44% (inactive)
[12]
  response: -8.52% (inactive)
[13]
  binding (% of control): 97.9% (inactive)
[14]
  efflux inhibition (fraction of control): -0.05 (inactive)
[15]
  inhibition: 0% (inactive)
[16]
  differentiation response: -8.96% (inactive)

## CCOC(=O)c1ccc(N2C(=O)C(CC(=O)NC)N(CCc3ccc(OC)c(OC)c3)C2=S)cc1 (stereo not given)
[1]
  percent of DMSO control GFP: 103% (inactive)
[2]
  GFP response vs DMSO: 99.9% (inactive)
[3]
  percent response of DMSO control: 101% (inactive)
[4]
  GFP response vs DMSO: 104% (inactive)
[5]
  GFP response, % of DMSO: 98.8% (inactive)
[6]
  double positive events: 59.4%
  vesicle binding response: 248% (inactive)
[7]
  inhibition: 6.85% (inactive)
[8]
  superoxide response (% of plate): 113% (inactive)
[9]
  aptamer binding inhibition: 5% (inactive)
[10]
  response: 5.49% (inactive)
[11]
  inhibition: -11.1% (inactive)
[12]
  response: 0.17% (inactive)
[13]
  binding (% of control): 103% (inactive)
[14]
  efflux inhibition (fraction of control): 0.26 (inactive)
[15]
  inhibition: 4% (inactive)
[16]
  differentiation response: -1.12% (inactive)

## O=C(NCCO)c1ccc2[nH]c3ccccc3c2c1
[1]
  percent of DMSO control GFP: 98.4% (inactive)
[2]
  GFP response vs DMSO: 104% (inactive)
[3]
  percent response of DMSO control: 102% (inactive)
[4]
  GFP response vs DMSO: 101% (inactive)
[5]
  GFP response, % of DMSO: 101% (inactive)
[6]
  double positive events: 58.7%
  vesicle binding response: 246% (inactive)
[7]
  inhibition: -0.45% (inactive)
[8]
  superoxide response (% of plate): 96.6% (inactive)
[9]
  aptamer binding inhibition: 2% (inactive)
[10]
  response: -3.67% (inactive)
[11]
  inhibition: -8.91% (inactive)
[12]
  response: 3.8% (inactive)
[13]
  binding (% of control): 98.7% (inactive)
[14]
  efflux inhibition (fraction of control): 0.11 (inactive)
[15]
  inhibition: -1% (inactive)
[16]
  differentiation response: 5.13% (inactive)

## O=C(O)CCCN1C(=O)NC2NC(=O)NC21 (stereo not given)
[1]
  percent of DMSO control GFP: 103% (inactive)
[2]
  GFP response vs DMSO: 114% (inactive)
[3]
  percent response of DMSO control: 101% (inactive)
[4]
  GFP response vs DMSO: 86.1% (inactive)
[5]
  GFP response, % of DMSO: 97.5% (inactive)
[6]
  double positive events: 64.9%
  vesicle binding response: 914% (inactive)
[7]
  inhibition: -1.49% (inactive)
[8]
  superoxide response (% of plate): 106% (inactive)
[9]
  aptamer binding inhibition: 3% (inactive)
[10]
  response: 0.46% (inactive)
[11]
  inhibition: 35.1% (inactive)
[12]
  response: -1.41% (inactive)
[13]
  binding (% of control): 98.4% (inactive)
[14]
  efflux inhibition (fraction of control): -0.04 (inactive)
[15]
  inhibition: 25% (inactive)
[16]
  differentiation response: 33.5% (inactive)

## CN1C(C(=O)Nc2ccccn2)=C(O)c2ccccc2S1(=O)=O
[1]
  percent of DMSO control GFP: 101% (inactive)
[2]
  GFP response vs DMSO: 103% (inactive)
[3]
  percent response of DMSO control: 86.1% (inactive)
[4]
  GFP response vs DMSO: 106% (inactive)
[5]
  GFP response, % of DMSO: 97.6% (inactive)
[6]
  double positive events: 63.2%
  vesicle binding response: 383% (inactive)
[7]
  inhibition: -13.9% (inactive)
[8]
  superoxide response (% of plate): 104% (inactive)
[9]
  aptamer binding inhibition: 1% (inactive)
[10]
  response: -12.3% (inactive)
[11]
  inhibition: -12.3% (inactive)
[12]
  response: -0.85% (inactive)
[13]
  binding (% of control): 100% (inactive)
[14]
  efflux inhibition (fraction of control): -0.07 (inactive)
[15]
  inhibition: 26% (inactive)
[16]
  differentiation response: 14.9% (inactive)

## COc1ccc(C(C)N2CC34C=CC(O3)C(C(=O)OCC(C)C)C4C2=O)cc1 (stereo not given)
[1]
  percent of DMSO control GFP: 103% (inactive)
[2]
  GFP response vs DMSO: 107% (inactive)
[3]
  percent response of DMSO control: 96.6% (inactive)
[4]
  GFP response vs DMSO: 92% (inactive)
[5]
  GFP response, % of DMSO: 107% (inactive)
[6]
  double positive events: 63.5%
  vesicle binding response: 5650% (inactive)
[7]
  inhibition: -10.8% (inactive)
[8]
  superoxide response (% of plate): 98.6% (inactive)
[9]
  aptamer binding inhibition: 1% (inactive)
[10]
  response: -2.15% (inactive)
[11]
  inhibition: -17.5% (inactive)
[12]
  response: 3.8% (inactive)
[13]
  binding (% of control): 96.9% (inactive)
[14]
  efflux inhibition (fraction of control): 0.02 (inactive)
[15]
  inhibition: -4% (inactive)
[16]
  differentiation response: -8.55% (inactive)
